Compounds without any hit were thinned out: in the full panel of roughly 83,000, 20% have a hit.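 Compound tested at a single concentration for 48 hours in 96-well plates; a percent growth value below 10 was scored as active.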 Unmarked numbers belong to inactive results. Activity calls are given as the source filed them.
Tested on: HL-60(TB) leukemia
Assay: NCI-60 one-dose screen, 48 h (100 = growth as untreated, 0 = no growth, -100 = all killed)
Settings: 10 µM unless noted

Compound | growth
Cc1ccc(C(c2c(O)c3cc(Br)ccc3[nH]c2=O)c2c(O)c3cc(Br)ccc3[nH]c2=O)cc1 | 92.2%
COc1ccc(/C=C2\COc3ccc(-c4ccccc4)cc3C2=O)c(OC)c1 | 56.9%
O=C1OCC2=C1C(c1cccc(Cl)c1)c1cc3c(cc1N2CCO)OCO3 (stereo not drawn) | -19.3% (active)
S=c1c2ncccc2c(-c2ccccn2)nn1Cc1ccccn1 | 71.6%
CSc1nc(CC(C)C)c(C#N)c(=O)n1C | 78.7%
c1ccc([P+](c2ccccc2)(c2ccccc2)c2ccc3c4ccc([P+](c5ccccc5)(c5ccccc5)c5ccccc5)c5cccc(c6cccc2c63)c54)cc1 | 11.2%
CC/C=C\C[C@H](O)C/C=C1/C(=O)C=C[C@@H]1C/C=C\CCCCO | 36.4%
CC(=O)NCC1c2c(n(C)c3c(Cl)c(Cl)ccc23)C(=O)NC1(C)C (stereo not drawn) | 84%
O=C(/C=C/c1ccccc1)c1ccc(-n2cc(CN3CCN(c4cc5c(cc4F)c(=O)c(C(=O)O)cn5C4CC4)CC3)nn2)cc1 | 99.1%
NS(=O)(=O)Oc1ccc(NC(=O)C23CC4CC(CC(C4)C2)C3)cc1Cl | 100%
N#Cc1c(-c2cccc(Cl)c2)cc(-c2cccnc2)[nH]c1=O | 66.9%
COc1ccc(-c2cc(Cc3cccs3)c(=O)n(Cn3ccc4ccccc43)n2)cc1 | 98.4%
CC(C)(Sc1cc(C(C)(C)C)c(OC(=O)CCCC(=O)O)c(C(C)(C)C)c1)Sc1cc(C(C)(C)C)c(OC(=O)CCCC(=O)O)c(C(C)(C)C)c1 | -22.6% (active)

Source: PubChem BioAssay (NCI)
